Assay results published in PubChem BioAssay (NCI).
Where “and” joins values, the source holds several entries; their conditions need not be identical. Equal entries are not always repeated. The panel holds about 83,000 compounds, 20% with a hit somewhere; the sample as a whole holds those more often.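 How to read the values: 0–100, growth inhibition (40 = 60% inhibited); 0, no net growth; -100 to 0, cell death (-40 = 40% of starting cells died; -100 = all dead).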 Calls of active or inactive are those of the source. How the source made its calls: active means growth percent below 10; inactive means the rest.

System: MDA-MB-468 breast
Test: NCI-60 one-dose screen, 48 h (100 = growth as untreated, 0 = no growth, -100 = all killed)
Conditions: 10 µM unless noted

SMILES	growth
CN(C)S(=O)(=O)n1cnc([C@@H]2[C@@H]3C(=O)OC[C@@H]3C[C@]23N=CN(Cc2ccccc2)C3=O)c1	97.2% (inactive)
Cc1noc(C)c1-c1cc(O)cc(C(O)c2ccccc2)c1 (stereo not given)	24.9% (inactive)
COC1(CC[C@@H](C)COC2OC(CO)C(O)C(O)C2O)O[C@H]2C[C@H]3[C@@H]4CC=C5C[C@@H](OC6OC(CO)C(OC7OC(C)C(O)C(O)C7O)C(O)C6OC6OC(C)C(O)C(O)C6O)CC[C@]5(C)[C@H]4CC[C@]3(C)[C@H]2[C@@H]1C (stereo not given in full)	-24% (active)
CCOC(=O)C1=C(N)Oc2cc(OC)ccc2C1c1ccc(F)c(F)c1 (stereo not given)	-37.8% (active)
CC(c1ccc(-n2cccn2)cc1)c1cnc(N2CCc3ccc(C(N)=O)cc3C2)s1 (stereo not given)	30.1% (inactive)
CC1=CC(=O)C=CC1=Nc1ccc(N(C)C)cc1	48.8% (inactive) and -87.8% (active)
Cn1cc(-c2nc(-c3c[nH]c4ncccc34)cs2)c2cc(Br)ccc21	5.22% (active)
Cc1ccc(NC(=O)Nc2c(Cl)cccc2Cl)cn1	72.8% (inactive)
c1cc(OCCN2CCCCC2)cc(-c2n[nH]c3ccc(-c4ncn[nH]4)cc23)c1	93% (inactive)
Nc1n[nH]c2cc(F)c([C@@H]3Nc4ccc5[nH]ncc5c4[C@H]4C5CCC(C5)[C@@H]34)cc12 (stereo not given in full)	-11.7% (active)
NC(N)=Nc1ccc(Oc2cccc(Nc3ccc(Cl)c(C(F)(F)F)c3)c2)cc1	4.84% (active)
CC(C)c1ccc2c(c1)CCC1C2CCCC1(C)NCc1ccccc1 (stereo not given)	-44.5% (active)
N#C/C(=N\Nc1ccc(Cl)cc1)C(=O)Nc1cc(-c2ccccc2)nn1-c1ccccc1	7.6% (active)
CN1CCN(Cc2ccc(NC(=O)c3cncc(C#Cc4cnc(N)c5cnccc45)c3)cc2C(F)(F)F)CC1	6.98% (active)
COc1ccc(NC(=O)c2ccc3c(c2)nc(-c2ccc(Cl)cc2)n3-c2cc(C(C)(C)C)[nH]n2)cc1	87.5% (inactive)
COc1cc(CCC[P+](c2ccccc2)(c2ccccc2)c2ccccc2)c(OC)c2c1OCO2	-25.3% (active)
CCCOC(=O)N[C@H]1CCc2c(Cl)c(OC)c(OC)c(OC)c2-c2ccc(SC)c(=O)cc21	-18.6% (active)
Cc1ccc(S(=O)(=O)c2nc(-c3ccc(F)cc3)oc2S(C)(=O)=O)cc1	57.7% (inactive)

SMILES	growth
CCCC(=O)OCC1OC(n2cnc3c(=S)nc[nH]c32)C(OC(=O)CCC)C1OC(=O)CCC (stereo not given)	70.8% (inactive)
COc1cc(C2CC(c3ccc(Nc4nc(NCCO)nc(Nc5ccc(Cl)cc5)n4)cc3)=Nc3c(N)nc(N)nc3N2)cc(OC)c1OC (stereo not given)	58.6% (inactive)
Nc1nn(C(=O)Nc2ccc(Cc3ccccc3)cc2)c2ccc(Cl)cc12	72.3% (inactive)
Cc1nc2c(O)cccc2cc1CO	95.2% (inactive)
O=C1CCC(N2C(=O)c3cccc(NCCCCCCOc4ccc(Nc5nccc(Nc6ccccc6)n5)cc4)c3C2=O)C(=O)N1 (stereo not given)	49.3% (inactive)
COc1ccc(-c2ncc(-c3ccccc3)[nH]2)cc1OC	89.1% (inactive)
CCN(C)CCCOc1ccc(/C(=C(\C)Cc2cccc(OC)c2)c2ccc(OC(C)=O)cc2)cc1	101% (inactive)
S=c1[nH]cccc1-c1nnc2n1Nc1nc3ccccc3cc1CS2	102% (inactive)
Cc1nc2scc(-c3ccccc3)n2c(=O)c1CCO	101% (inactive)
COc1ccc(-c2cc(C(=O)N3N=C(c4ccc(N)cc4)CC3c3ccccc3)c3ccccc3n2)cc1 (stereo not given)	29.3% (inactive)
COc1cc(/C=C/C(=O)c2ccc(NC(=O)CSc3nnc(-c4ccc(Cl)cc4)n3-c3ccccc3)cc2)cc(OC)c1OC	72.9% (inactive)
COc1ccc(C2C(c3ccccc3)C(=O)N2c2cc(OC)c(OC)c(OC)c2)cc1I (stereo not given)	15.7% (inactive)
Oc1ccc(N=Nc2ccccn2)c(O)c1	-2.78% (active)
O=C(Nc1nc2ccc(F)cc2s1)c1cc(-c2ccc(F)cc2)n2nc(-c3ccccc3)cc2n1	92% (inactive)
O=C1/C(=C\c2cccn2Cc2ccc(Cl)cc2)c2ccccc2N1c1c(Cl)cccc1Cl	-27.9% (active)
O=C1Nc2ccccc2/C1=C/c1cccn1CCCCCn1c2ccccc2c(=O)c2ccccc21	37.6% (inactive)
COc1cc(/C=C/c2cc(/C=C/c3ccc(O)c(OC)c3)n(-c3c(Cl)cccc3Cl)c(=O)n2)ccc1O	29.6% (inactive)
